# Cruzain noTriton = qHTS Assay for Promiscuous and Specific Inhibitors of Cruzain (without detergent). Cruzipain (Trypanosoma cruzi), P25779. purified cruzain, Z-FR-AMC fluorescence, no detergent. Potency, µM, inactives show max response, negative = inhibition, hits mostly inhibitors. 2.3% of 200,000 active;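 also: plate controls were enzyme without inhibitor for no effect and buffer without enzyme for full effect; nearly all actives have a fitted effect of over 40% in size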
# Target sequence (P25779 123-467 limits assumed): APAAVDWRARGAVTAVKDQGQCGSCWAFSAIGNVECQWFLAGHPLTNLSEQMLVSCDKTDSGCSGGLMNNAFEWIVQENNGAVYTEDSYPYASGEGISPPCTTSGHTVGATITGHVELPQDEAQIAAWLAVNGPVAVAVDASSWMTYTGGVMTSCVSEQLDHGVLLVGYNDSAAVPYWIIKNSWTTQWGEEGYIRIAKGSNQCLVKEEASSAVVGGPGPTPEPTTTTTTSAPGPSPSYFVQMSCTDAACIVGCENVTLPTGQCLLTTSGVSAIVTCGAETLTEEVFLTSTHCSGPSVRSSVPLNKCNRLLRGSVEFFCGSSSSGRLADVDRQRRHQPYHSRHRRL
#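 Detergent-free condition (0.00005% Triton X-100) in acetate buffer pH 5.5 with DTT. 1.5 nM enzyme and compound were pre-mixed 15 min, then 2 uM Z-FR-AMC substrate added; reaction progress from fluorescence change between first and third reads (60 s).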
# Cruzain inh Det = qHTS Assay for Promiscuous and Specific Inhibitors of Cruzain (with detergent); Cruzipain (Trypanosoma cruzi), P25779; purified cruzain, Z-FR-AMC fluorescence, 0.01% Triton; Potency, µM, for the others: max response, negative = inhibition, most hits filed as inhibitors; 0.43% of 200,000 active;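 also: plate controls were neutral wells for no effect and buffer without enzyme for full effect; nearly all actives have a fitted effect of over 40% in size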
#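 Enzyme 1.5 nM, Z-FR-AMC 2 uM, NaOAc 100 mM pH 5.5, DTT 5 mM, Triton X-100 0.01%; 15 min RT compound preincubation; kinetic ex360/em450, 60 s delta.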
# The depositor's hits bear a star; ? = inconclusive. Hits are enriched below; roughly 2.5% of the tested compounds scored in any of these assays. Calls follow the shape of the dose curve; as a rule, active = well fitted curve in the direction sought with a large enough effect; inconclusive = small, poorly fitted or top-dose-only effect, or another doubt; inactive = no such curve, though single readings can be large; an effect the other way counts as inactive or inconclusive. Potency is read from the fitted curve at half-maximal effect.
SMILES,Cruzain noTriton,Cruzain inh Det
CCC(=O)Nc1cc2nn(-c3ccc(OC)cc3)nc2cc1C,?,8%
COc1ccc(-n2c(C)cc(C(=O)COC(=O)Cc3n[nH]c(=O)c4ccccc34)c2C)cc1,?,-6%
CNc1ncnc2ccc(-c3ccccc3C#N)cc12,17%,4%
CCCSc1nc2sc3c(c2c(=O)n1-c1ccc(C)cc1)CCCC3,5%,2%
CCN1c2ccccc2-c2nc(SCC(=O)Nc3cc(C)c(Cl)cc3OC)ncc2S1(=O)=O,25µM*,-3%
O=C(Cn1c(=O)n2nc(-c3ccccc3)nc2c2ccccc21)Nc1ccccc1C(F)(F)F,-1%,1%
CC[C@H](C(=O)c1cccs1)C(O)(C(F)(F)F)C(F)(F)F,1%,0%
COC(=O)[C@@]1(Cc2ccccc2)[C@H]2c3cc(C(=O)N4CCCC4)n(CCc4ccccn4)c3C[C@H]2CN1C(=O)c1ccccc1,?,-3%
Cc1cccc(N2CCN(CCNC(=O)C3COc4ccccc4C3)CC2)c1C (stereo unspecified),2%,1%
COc1ccc(NC(=O)CSc2ncccc2C(=O)OC(C)C)cc1OC,9%,-2%
CCOc1ccccc1C(=O)Nc1c(C(=O)Nc2ccc(F)cc2)oc2ccccc12,9%,-2%
COc1ccc(Cl)cc1NC(=O)CSc1nc2c([nH]c3ccccc32)c(=O)n1-c1ccccc1,-3%,-2%
CCOC(=O)c1ccc(N=Cc2nc(-c3ccccc3)oc2OC(C)=O)cc1,-27%,14µM*
O=c1cc(N2CCN(c3ccccc3F)CC2)[nH]c(=O)n1-c1ccc(Br)cc1,25µM*,-1%
O=C(COc1ccc(Cl)cc1)OCc1cc(=O)n2nc(-c3cccs3)sc2n1,?,-6%
COc1ccccc1N(C(=O)c1cncc(Br)c1)c1nc(-c2ccc(C)cc2)cs1,13µM*,-2%
CCOc1ccc(Br)cc1S(=O)(=O)Nc1ccc(C(=O)Nc2ccccc2OC)cc1,16µM*,-5%
Cc1cc(C)cc(OCCSc2nc3ccc(NC(=O)c4cccs4)cc3s2)c1,20µM*,-2%
COc1cccc(Cn2c(=O)c(-c3cc(F)cc(F)c3)nc3cnc(N4CCNCC4)nc32)c1,-3%,-1%
Cc1cccc(-c2nc(SCCCOc3ccc(Cl)c(C)c3)n3[nH]c(=O)cc3n2)c1,-9%,3%
Cc1ccc2nc(-c3ccccc3)nc(SC(C)C(=O)NCc3cccs3)c2c1 (stereo unspecified),-27%,-4%
COC(=O)C1(C(=O)OC)C/C=C\Cc2ccccc2[C@@H]1C[N+](=O)[O-],-1%,1%
O=C(NNC(=O)c1sc2cccc(Cl)c2c1Cl)Nc1ccccc1,10µM*,2%
COC(=O)CC1c2ccccc2C(Cc2ccc3c(c2)OCO3)=C(C)N1C(=O)OC (stereo unspecified),15%,-4%
O=C(COC(=O)c1sc2ccccc2c1Cl)Nc1ncc(Cl)cc1Cl,?,-5%
SMILES,Cruzain noTriton,Cruzain inh Det
Cc1ccc(C(=O)N/C(=C/c2ccc(Cl)cc2)C(=O)Nc2cccc(C(=O)O)c2)cc1,?,-8%
CC(C)n1nc(C(=O)Nc2nnc(SCc3c(Cl)cccc3Cl)s2)c2ccccc2c1=O,13µM*,-1%
COc1ccc(NC(=O)C2CCN(S(=O)(=O)c3c(C)noc3/C=C/c3cccs3)CC2)cc1Cl,10µM*,-4%
COc1ccc(-c2csc(NC(=O)c3ccc(S(=O)(=O)N4CCc5ccccc5C4)cc3)n2)cc1,5µM*,0%
Cc1ccccc1C(=O)N1CCc2cc(-c3nc(NC(=O)Cc4ccc5c(c4)OCO5)sc3C)ccc21,3.2µM*,-14%
COc1ccc(/C=N/NC(N)=S)cc1OC(=O)c1ccccc1,?,-28%
Cc1[nH]c2ccccc2c1/C=C/c1nc2ccccc2c(=O)n1-c1ccc([N+](=O)[O-])cc1,25µM*,1%
O=C(C1=NN(c2ccccc2)C2C(=O)N(c3cccc(Cl)c3)C(=O)C12)c1ccccc1 (stereo unspecified),?,-7%
Cc1cc(NC(=O)c2ccc(COc3ccc(Cl)c(C)c3)o2)no1,25µM*,-2%
COc1ccc(OC)c(N2Cc3ccccc3C2)c1,?,3%
O=C(CSc1nc2c([nH]c3ccccc32)c(=O)n1-c1ccccc1)Nc1cccc(C(F)(F)F)c1,?,-1%
CCc1nn(CC(=O)NC2CC2)c(=O)c2cc3ccccc3n12,4%,7%
Cc1ccccc1C(=O)Nc1ccc(-c2nc3ccc(C(=O)c4ccccc4)cc3[nH]2)cc1,13µM*,-2%
O=C(Nc1ccccc1)c1nc2ccccc2s1,-5%,-7%
Cc1ccc2[nH]c(=O)c(CN(CCc3ccccc3)Cc3nnnn3CC3CCCO3)cc2c1 (stereo unspecified),24%,-7%
CCC(=O)N1c2ccccc2CC1C(=O)NCc1cc(Br)ccc1OC (stereo unspecified),3%,0%
Cc1nn(CC(=O)Nc2ccccc2F)c(=O)c2c(C)n(-c3ccc(Cl)cc3)nc12,3%,-1%
Cc1cccc(C(C)C)c1NC(=O)COC(=O)c1cccc(S(=O)(=O)N2CCc3ccccc3C2)c1,25µM*,1%
CCOc1ccc(NC(=O)c2oc3ccccc3c2NC(=O)c2cc(C)cc(C)c2)cc1,1%,-1%
N[C@@](CCc1ccccc1)(C(=O)O)c1ccccc1,0%,5%
CCCC(O)c1nc2ccccc2n1Cc1ccccc1OC (stereo unspecified),-4%,-1%
COc1cc(OC)c2c(-c3cccc(-c4ccc(OC(F)(F)F)cc4)c3)cc(=O)oc2c1,?,-2%
COc1cc(NC(=O)Cn2nc(C(F)(F)F)c3c2CCCC3)c(OC)cc1Cl,?,-8%
CC(C)c1ccc(NC(=O)CN2C(=O)COc3ccc(S(=O)(=O)Nc4ccccc4)cc32)cc1,20µM*,-8%
CNC(=S)N1N=C(c2ccc(C)cc2)CC1c1ccc(Br)cc1 (stereo unspecified),2.5µM*,-2%
SMILES,Cruzain noTriton,Cruzain inh Det
COc1cc2c(cc1OC)C1C(=O)c3c(O)cc4c(c3OC1CO2)C=CC(C)(C)O4 (stereo unspecified),?,-10%
C#CCOC(=O)[C@H](N)CC(N)=O,7%,8%
O=C(C[n+]1ccc2ccccc2c1)c1ccc2ccc3ccccc3c2c1,3.2µM*,-3%
CCS(=O)(=O)c1ncc(N(Cc2ccco2)Cc2ccccc2F)c(C(=O)Nc2cccc(Cl)c2)n1,20µM*,-3%
Cc1ccc(OCC(=O)N(Cc2ccco2)Cc2ccco2)cc1C,-9%,-5%
COc1ccc(-c2nc(C(N)=O)c3[nH]c(=O)n(-c4cccc(Cl)c4)c3n2)cc1OC,?,3%
COC(=O)c1sc2nc(SCc3ccccc3C)n(N)c(=O)c2c1C,32µM*,-3%
CS(=O)(=O)N1CCN(c2ccccc2NC(=O)c2cccc3ccccc23)CC1,6%,-2%
CCc1nnc(SCc2nc(-c3ccccc3F)oc2C)c2cc3sccc3n12,-29%,-2%
